Test systems include RPMI-8226 leukemia; OVCAR-8 ovarian; OVCAR-5 ovarian; OVCAR-4 ovarian; SK-OV-3 ovarian; IGROV1 ovarian; OVCAR-3 ovarian; HS 578T breast; NCI/ADR-RES ovarian; T-47D breast.
Common to all, as to assay: NCI-60 one-dose screen, 48 h (100 = growth as untreated, 0 = no growth, -100 = all killed)
What all share (settings): 10 µM unless noted

Each structure is given as a SMILES string. This is part of a sample that, as a whole, favours compounds with a hit. Of some 83,000 tested, about 20% had one in any assay.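 Single-concentration screen, 48 h exposure, 96-well plates. Endpoint: percent growth. Below 10 = active.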 Unmarked numbers belong to inactive results. Active and inactive are the calls of the source.

On to `O=C(Nc1ncc(Cc2cccc(C(F)(F)F)c2)s1)C1COc2ccccc2O1` (stereo not given), for which the growth in the assay with RPMI-8226 leukemia is 76.9%; in the assay with OVCAR-8 ovarian, 89.9%; with OVCAR-5 ovarian it was 87.4%; in the assay on OVCAR-4 ovarian, 84.6%; in the assay with SK-OV-3 ovarian it was 100%; with IGROV1 ovarian it was 86.8%. In addition, the growth in the assay with OVCAR-3 ovarian was 90.6%; in the assay on HS 578T breast, 65.4%; in the assay on NCI/ADR-RES ovarian, 87.3%; in the assay with T-47D breast, 67.1%.
As to `CCOc1cccc(/C=N\Nc2nc(=O)cc(C(=O)OC)s2)c1O`, the growth in the assay with RPMI-8226 leukemia is 57.6%; in the assay with OVCAR-8 ovarian, 66.9%; with OVCAR-5 ovarian, 92.9%; in the assay with OVCAR-4 ovarian, 49.3%; in the assay on SK-OV-3 ovarian it was 95.6%; in the assay with IGROV1 ovarian it was 61.8%. Moreover, the growth in the assay with OVCAR-3 ovarian was 29.7%; in the assay with HS 578T breast it was 90.4%; in the assay on NCI/ADR-RES ovarian it was 32.3%; in the assay with T-47D breast, 37.8%.
In the case of `O=C(Nc1ccc(Br)cc1F)c1cc(I)ccc1O`, the growth is -8.84% (active) in the assay on RPMI-8226 leukemia; 9.66% (active) with OVCAR-8 ovarian; 24.2% with OVCAR-5 ovarian; 15.4% in the assay with OVCAR-4 ovarian; -10.4% (active) in the assay with SK-OV-3 ovarian; 16.6% in the assay on IGROV1 ovarian. In addition, the growth in the assay on OVCAR-3 ovarian was 4.89% (active); with HS 578T breast it was 7.43% (active); with NCI/ADR-RES ovarian it was 4.84% (active); with T-47D breast it was -14% (active).
Regarding `CCC(C)(C)C(=O)O[C@H]1C[C@@H](C)C=C2C=C[C@H](C)[C@H](CC[C@@H]3CC=CC(=O)O3)[C@H]21`, the growth in the assay on RPMI-8226 leukemia was -16.7% (active); in the assay on OVCAR-8 ovarian it was 61.6%; with OVCAR-5 ovarian, 142%; with OVCAR-4 ovarian, 106%; with SK-OV-3 ovarian, 115%; in the assay on IGROV1 ovarian, 97.2%. For the same compound, the growth is 51.2% with OVCAR-3 ovarian, 94.6% in the assay with HS 578T breast, 90.6% in the assay on NCI/ADR-RES ovarian and 80.8% in the assay on T-47D breast.
As for `COc1cc(C(=O)NN=C2c3ccccc3-c3ccccc32)cc(OC)c1OC`, the growth in the assay with RPMI-8226 leukemia was 23%; with OVCAR-8 ovarian it was 34.5%; in the assay with OVCAR-5 ovarian it was 63.4%; with OVCAR-4 ovarian, 55.5%; in the assay on SK-OV-3 ovarian it was 22.9%; in the assay with IGROV1 ovarian, 32.3%. Further, the growth is -1.71% (active) in the assay with OVCAR-3 ovarian, 50.6% in the assay on HS 578T breast, 23.3% in the assay on NCI/ADR-RES ovarian and 37.8% in the assay on T-47D breast.
Regarding `COc1ccc(-c2cn[nH]c2-c2cc(OC)c(OC)c(OC)c2)cc1OCc1ccccc1`, the growth is 8.45% (active) in the assay on RPMI-8226 leukemia; 40.1% with OVCAR-8 ovarian; 67.1% with OVCAR-5 ovarian; 50.1% in the assay on OVCAR-4 ovarian; 12.5% in the assay on SK-OV-3 ovarian; 44.8% in the assay on IGROV1 ovarian. Moreover, the growth in the assay with OVCAR-3 ovarian was 10.3%; with HS 578T breast, 6.1% (active); with NCI/ADR-RES ovarian, -22.2% (active); with T-47D breast, 23.9%.
As to `CCN1C(=O)N(CC)C2Nn3c(s/c(=C4\C(=O)N(C(C)C)c5ccccc54)c3=O)=NC21` (stereo not given), the growth in the assay with RPMI-8226 leukemia was 23.3%; in the assay on OVCAR-8 ovarian, 39.9%; in the assay with OVCAR-5 ovarian, 64%; in the assay with OVCAR-4 ovarian, 35.2%; in the assay with SK-OV-3 ovarian, 35.5%; with IGROV1 ovarian it was 49.5%. Moreover, the growth in the assay with OVCAR-3 ovarian was 19.4%; in the assay on HS 578T breast it was 60.1%; in the assay on NCI/ADR-RES ovarian, 7.07% (active); in the assay with T-47D breast, 27.9%.
Take `Clc1ncccc1Nc1ccc2nnc(-c3ccncc3)n2n1`: the growth in the assay on RPMI-8226 leukemia was 98.9%; in the assay with OVCAR-8 ovarian, 99.3%; with OVCAR-5 ovarian it was 104%; with OVCAR-4 ovarian it was 91.3%; with SK-OV-3 ovarian, 104%; in the assay on IGROV1 ovarian, 82.3%. For the same compound, the growth is 102% in the assay with OVCAR-3 ovarian, 102% with HS 578T breast, 98.7% in the assay with NCI/ADR-RES ovarian and 86.6% with T-47D breast.
For `CCCCCCc1cc2cc(-c3csc(/C=C/c4ccccc4)n3)c(=O)oc2cc1O`, the growth in the assay on RPMI-8226 leukemia was -1.82% (active); in the assay with OVCAR-8 ovarian it was 20%; in the assay with OVCAR-5 ovarian it was 81.7%; in the assay on OVCAR-4 ovarian, 36.8%; in the assay with SK-OV-3 ovarian, 47%; with IGROV1 ovarian, 37.2%. Besides, the growth with OVCAR-3 ovarian was 2.25% (active); with HS 578T breast, 3.39% (active); in the assay on NCI/ADR-RES ovarian, 20.2%; in the assay on T-47D breast it was 5.5% (active).
With `O=C1c2cc(Cl)ccc2Oc2cc([N+](=O)[O-])ccc2N1c1ccc(F)cc1F`, the growth was 87.6% in the assay on RPMI-8226 leukemia; 86.8% with OVCAR-8 ovarian; 100% with OVCAR-5 ovarian; 79.4% with OVCAR-4 ovarian; 111% in the assay on SK-OV-3 ovarian; 75.9% in the assay on IGROV1 ovarian. Also, the growth in the assay on OVCAR-3 ovarian was 106%; with HS 578T breast it was 87.2%; in the assay on NCI/ADR-RES ovarian it was 97.7%; with T-47D breast, 72%.
Take `O=C(CCc1nnc2sc(COc3ccccc3)nn12)c1nc2ncccc2[nH]1`: the growth with RPMI-8226 leukemia was 140%; with OVCAR-8 ovarian it was 98.9%; in the assay on OVCAR-5 ovarian, 98.4%; in the assay with OVCAR-4 ovarian it was 100%; with SK-OV-3 ovarian, 94.7%; in the assay with IGROV1 ovarian it was 87.2%. The growth in the assay on OVCAR-3 ovarian is 108%; in the assay with HS 578T breast, 79%; with NCI/ADR-RES ovarian, 106%; in the assay on T-47D breast, 92.7%.
Regarding `CC(C)C[C@H](C(=O)N[C@H](C(N)=O)C(C)C)N1CC=CCN(OCc2ccccc2)S1(=O)=O`, the growth in the assay with RPMI-8226 leukemia was 98.7% [2.5 µM]; in the assay on OVCAR-8 ovarian it was 95.2% [2.5 µM]; in the assay on OVCAR-5 ovarian, 95.2% [2.5 µM]; in the assay with OVCAR-4 ovarian, 109% [2.5 µM]; in the assay with SK-OV-3 ovarian it was 88.3% [2.5 µM]; in the assay on IGROV1 ovarian, 107% [2.5 µM]. The growth with OVCAR-3 ovarian is 112% [2.5 µM]; in the assay with HS 578T breast, 107% [2.5 µM]; in the assay on NCI/ADR-RES ovarian it was 95.6% [2.5 µM]; in the assay on T-47D breast, 95.7% [2.5 µM].
Consider `COc1ccc(C2c3ccc4ccccc4c3Oc3ncn(CCCn4ccnc4)c(=N)c32)cc1OC` (stereo not given), for which the growth in the assay on RPMI-8226 leukemia is 36.1%; with OVCAR-8 ovarian, 67.8%; with OVCAR-5 ovarian, 67.5%; in the assay on OVCAR-4 ovarian it was 58.9%; in the assay on SK-OV-3 ovarian it was 76.1%; in the assay on IGROV1 ovarian, 72.8%. Besides, the growth was 61.3% with OVCAR-3 ovarian, 83.9% in the assay on HS 578T breast, 67.8% with NCI/ADR-RES ovarian and 72.4% in the assay on T-47D breast.
For `O=C(Nc1ccc(Cl)cc1F)c1cc(I)ccc1O`, the growth in the assay on RPMI-8226 leukemia was 3.96% (active); in the assay with OVCAR-8 ovarian it was 10.1%; in the assay with OVCAR-5 ovarian it was 79.9%; in the assay on OVCAR-4 ovarian, 23.1%; in the assay with SK-OV-3 ovarian, -4.98% (active); in the assay on IGROV1 ovarian, 27.2%. Besides, the growth in the assay on OVCAR-3 ovarian is 10.4%; in the assay with HS 578T breast, 3.41% (active); with NCI/ADR-RES ovarian, 11.3%; in the assay with T-47D breast, -0.952% (active).

The values are drawn from PubChem BioAssay (NCI).
